MITF primary: blocks human microphthalmia-associated transcription factor. inhibition, % at 2.6 µM. O75030. hit rate 0.91% among 650,000. AlphaScreen MITF homodimerization, bead proximity signal; in the data active means inhibition above about 50%;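 further: 0% = vehicle wells with protein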
TEAD-YAP block: TEAD-YAP interaction inhibition | HEK-TIYL cells, TEAD-Gal4/YAP UAS-luciferase luminescence | inhibition, % at 9.12 µM | hit rate 1.4% among 640,000 | AID 1259422; in the data active means inhibition above about 32%;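 further: 0% = median of test compound wells and 100% = reference inhibitor wells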
GPR151 ag: activates the human receptor GPR151 | PathHunter beta-arrestin GPR151 cells, luminescence | activation, % at 11.2 µM | hit rate 1% among 650,000; in the data active means activation above about 4.9%;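 further: 0% = median of compound wells and 100% = cells with positive control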
FBW7 activator: activators of human E3 ligase FBW7; Q969H0; AlphaScreen FBW7–phospho-cyclin E peptide binding, activator screen; normalized activity (activation), % at 26.1 µM; hit rate 0.13% among 650,000; AID 1259310; in the data active means normalized activity above about 1.9%;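 further: purified mutant Fbw7 with reduced substrate affinity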
Target sequence (Q969H0 whole entry, looked up): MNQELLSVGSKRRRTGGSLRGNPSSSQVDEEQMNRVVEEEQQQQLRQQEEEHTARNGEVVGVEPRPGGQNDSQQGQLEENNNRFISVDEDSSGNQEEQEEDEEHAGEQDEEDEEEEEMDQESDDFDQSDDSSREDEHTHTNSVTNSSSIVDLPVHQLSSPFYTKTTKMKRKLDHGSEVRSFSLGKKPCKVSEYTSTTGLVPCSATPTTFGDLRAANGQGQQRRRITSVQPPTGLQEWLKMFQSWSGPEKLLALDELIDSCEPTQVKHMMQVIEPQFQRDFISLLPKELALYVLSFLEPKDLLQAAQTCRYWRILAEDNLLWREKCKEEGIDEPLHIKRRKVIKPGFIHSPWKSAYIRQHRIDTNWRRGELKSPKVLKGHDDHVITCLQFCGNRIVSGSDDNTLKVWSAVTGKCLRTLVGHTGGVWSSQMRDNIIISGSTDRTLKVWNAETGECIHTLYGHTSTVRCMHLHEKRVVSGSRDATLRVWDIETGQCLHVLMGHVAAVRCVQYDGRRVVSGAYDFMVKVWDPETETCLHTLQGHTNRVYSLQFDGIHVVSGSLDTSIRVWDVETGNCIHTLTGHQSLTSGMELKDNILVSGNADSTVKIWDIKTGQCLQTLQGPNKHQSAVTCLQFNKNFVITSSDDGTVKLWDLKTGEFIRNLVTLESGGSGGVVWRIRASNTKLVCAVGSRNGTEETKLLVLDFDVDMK
The depositor's hits bear a star. A selection: hits, their analogues and other compounds. The true share with any hit is near 3.5%.

SMILES	MITF primary	TEAD-YAP block	GPR151 ag	FBW7 activator
c1ccc2[nH]c(CNc3nc(N4CCN(Cc5ccc6c(c5)OCO6)CC4)nc4c3ncn4C3CCCCC3)nc2c1	-1	41*	3	0
O=C(CCCc1ccccc1)Nc1cccc(N2CCC(NC3CCOCC3)CC2)c1	-11	0	2	0
CC(=O)c1ccc(OCC(=O)Nc2nccs2)cc1	6	55*	-6	0
COc1ccccc1N1CCN(C(=O)COc2ccc(Br)cc2C)CC1	6	49*	2	0
c1cncc(CNc2nc(Nc3ccc(-n4ccnc4)cc3)nc3c2ncn3-c2ccsc2)c1	6	55*	0	0
COc1ccccc1C(=O)NNc1nc2c(C)cccc2s1	0	33*	1	0
COc1cc(CN2CCN(C(=O)c3ccco3)CC2)cc(OC)c1OC	33	9	1	0
CCOC(=O)C(NC(=O)Cn1c2ccccc2c(=O)c2ccccc21)C(=O)OCC	-16	14	-1	0
OCCN1CCN(c2cc(-c3ccncc3)nc(-c3ccccc3)n2)CC1	-33	-1	0	0
COC(=O)c1ccc(C2/C(=C(/O)c3ccccc3)C(=O)C(=O)N2CC(C)O)cc1 (configuration not stated)	8	0	1	0
Cc1csc(SCC(=O)c2ccc3c(c2)NC(=O)CO3)n1	12	-4	1	0
CC(C)(C)C1CCC(OC(=O)Nc2ccc3ccccc3c2)CC1 (configuration not stated)	-7	80*	1	0
Cc1ncn(-c2ccc(Nc3nccc(Nc4ccccc4-c4ccn[nH]4)n3)cc2)n1	1	64*	2	0
CCc1ccccc1NC(=O)c1c[nH]c(=O)n(-c2ccc(F)cc2)c1=O	-2	3	4	0
Cc1cc(/C=C(\C#N)c2nc3ccccc3[nH]2)c(C)n1C1CC1	-1	-30	2	0
Cc1c(C(=O)Nc2cccc(F)c2)nnn1-c1ccccc1F	-1	43*	-2	0
NC(=O)/C(=C/c1cccc([N+](=O)[O-])c1)NC(=O)c1cccc(Br)c1	3	14	-1	0
NC(=O)c1cc2n(n1)C(C(F)(F)F)CC(c1ccc(Cl)cc1)N2 (configuration not stated)	-6	-5	0	0
[O-][n+]1onc2cc(Br)cnc21	61*	-3	-2	0
COc1ccc(-c2cn3c(C)csc3n2)cc1OC	8	-55	-2	0
Cc1ccc(C2CC(C(F)(F)F)n3nc(C(=O)Nc4ccc(C)c(C)c4)cc3N2)cc1 (configuration not stated)	-5	2	-2	0
O=C(COc1ccccc1-c1ccccc1)N/N=C/c1cccnc1	-2	47*	-1	0
COc1ccccc1-c1cc(C(=O)Nc2cc(OC)c(OC)c(OC)c2)no1	24	46*	0	0
COCCn1c(SCC#N)nnc1-c1cnccn1	-3	1	1	0
CCOc1ccc(NC(=O)CSc2cn(CCNC(=O)c3cccc(C(F)(F)F)c3)c3ccccc23)cc1	5	8	-2	0
SMILES	MITF primary	TEAD-YAP block	GPR151 ag	FBW7 activator
COc1ccc(Nc2nc(NCc3ccco3)c3ccccc3n2)cc1	7	50*	2	0
CC(C)Cc1ccc(S(=O)(=O)Nc2ccc3c(c2)n(C)c(=O)n3C)cc1	1	33*	1	0
CCNC(=O)c1ccc2[nH]c(C)c(C)c2c1	6	-32	0	0
CN(C)CCNC(=O)c1cc2c(Cl)nc3ccccc3c2s1	18	55*	-2	0
Cc1ccccc1-n1c(SCC(=O)Nc2nccs2)nnc1-c1ccccn1	2	37*	0	0
N=C1/C(=C/c2ccc(OCc3ccc4c(c3)OCO4)c(Cl)c2)C(=O)N=C2SC=CN12	-5	39*	-5	0
Cc1cccc(Oc2nc3ccccn3c(=O)c2/C=C(\C#N)C(=O)N2CCOCC2)c1C	18	42*	-1	1
Cc1nn(C)c(C)c1-c1cc(NCc2ccccc2)nc(N)n1	8	1	0	0
c1ccc2c(c1)Nc1ccccc1C2NNC1c2ccccc2Nc2ccccc21	0	69*	0	0
CC1=Nc2ccccc2/C1=C/c1sc(=N)n(-c2nccs2)c1O	1	32*	0	0
COc1ccccc1C(=O)N1CCN(Cc2ccccc2[N+](=O)[O-])CC1	0	2	-1	0
CCOC(=O)c1c(C)c(C(=O)NCCCOC)c(C)n1C	4	1	1	0
Oc1ccc(C2Nc3ccccc3-c3nnc(SCc4ccccc4Cl)nc3O2)cc1 (configuration not stated)	-5	7	-1	0
COc1ccccc1-c1cnc2ccc(NCc3cc(OC)c(OC)c(OC)c3)nn12	12	59*	-1	0
COc1ccc2nc(C3C(=O)c4ccccc4C3=O)ccc2c1	14	83*	-3	0
c1cc(-c2ccc3cnc(Nc4ccc(-n5cnc(N6CCOCC6)n5)cc4)nc3c2)c[nH]1	6	53*	4	-1
O=C(Nc1ccc(Cc2ccncc2)cc1)c1ccc(Cl)cc1Cl	5	38*	-1	0
COc1ccc(C2C(C(=O)OC(C)C)=C(C)NC3=C2C(=O)CC(c2ccccc2)C3)cc1OC (configuration not stated)	6	1	-1	2
COc1ccc(CN2CCN(C(=O)c3ccccc3F)CC2)cc1OCc1ccccc1	43	4	2	0
O=C(Cn1cnc2sc3c(c2c1=O)CCCC3)NCCC(=O)Nc1ccc(F)c(Cl)c1	-1	-1	0	0
CN(Cc1cc(Br)c(O)c2ncccc12)C1CCCCC1	79*	87*	2	-1
N#Cc1ccccc1OCC(=O)N=Nc1c(O)[nH]c2ccc([N+](=O)[O-])cc12	10	11	1	0
CCn1c(SCC(=O)Nc2ccc(NC(=O)C(C)(C)C)cc2)nnc1-c1ccncc1	-1	7	-1	0
NC(=O)COC(=O)/C(=C/c1ccco1)n1nnnc1-c1ccccc1	13	1	1	0
Cc1nc(-c2ccc(NC(=O)c3cc4cc(Br)cc(Br)c4oc3=O)cc2)cs1	0	4	0	1
SMILES	MITF primary	TEAD-YAP block	GPR151 ag	FBW7 activator
Cc1cc(C)n(-c2cc(N/N=C/c3ccccc3O)ncn2)n1	10	59*	0	-1
COc1ccc2[nH]c(=O)c(CN(CC3CCCO3)S(=O)(=O)c3ccccc3F)cc2c1 (configuration not stated)	3	34*	1	0
CS(=O)(=O)c1ccc(N2CCN(S(=O)(=O)c3cccs3)CC2)c(F)c1	7	-7	2	0
Cc1cc(Br)ccc1NC(=O)Cn1ccc([N+](=O)[O-])n1	-12	-11	2	0
CC(C)Oc1ccccc1/C=N/NS(=O)(=O)c1ccc(Br)cc1	5	15	0	0
CN(CCC#N)S(=O)(=O)c1ccc(F)c(C(=O)O)c1	6	0	1	0
Cc1ccc(N2CCCS2(=O)=O)cc1NC(=O)Nc1ccc(F)cc1	-1	4	1	0
COc1ccc2c(c1)sc1ncc(C(=O)NC(Cc3ccccn3)C(F)(F)F)c(=O)n12 (configuration not stated)	11	2	1	1

Source: PubChem
